The list is not random: actives were taken first. Their share in the collection is about 3.5%.
FBW7 activator: human FBW7 E3 ligase activation, primary screen; actives 0.13% (n = 650,000); normalized activity (activation), % at 26.1 µM; Q969H0; AlphaScreen FBW7–phospho-cyclin E peptide binding, activator screen; in the data active = normalized activity above about 1.9%;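 also: purified mutant Fbw7 with reduced substrate affinity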
TEAD-YAP inh: TEAD-YAP interaction inhibition. actives 1.4% (n = 640,000). HEK-TIYL cells, TEAD-Gal4/YAP UAS-luciferase luminescence. inhibition, % at 9.12 µM; in the data active = inhibition above about 32%
GPR151 ag: activates the human receptor GPR151 | Q8TDV0 | actives 1% (n = 650,000) | PathHunter beta-arrestin GPR151 cells, luminescence | activation, % at 11.2 µM; in the data active = activation above about 4.9%
MITF primary: human MITF inhibition, primary screen. O75030. AlphaScreen MITF homodimerization, bead proximity signal. inhibition, % at 2.6 µM. actives 0.91% (n = 650,000). AID 1259374; in the data active = inhibition above about 50%
Target sequence (O75030 whole entry, looked up): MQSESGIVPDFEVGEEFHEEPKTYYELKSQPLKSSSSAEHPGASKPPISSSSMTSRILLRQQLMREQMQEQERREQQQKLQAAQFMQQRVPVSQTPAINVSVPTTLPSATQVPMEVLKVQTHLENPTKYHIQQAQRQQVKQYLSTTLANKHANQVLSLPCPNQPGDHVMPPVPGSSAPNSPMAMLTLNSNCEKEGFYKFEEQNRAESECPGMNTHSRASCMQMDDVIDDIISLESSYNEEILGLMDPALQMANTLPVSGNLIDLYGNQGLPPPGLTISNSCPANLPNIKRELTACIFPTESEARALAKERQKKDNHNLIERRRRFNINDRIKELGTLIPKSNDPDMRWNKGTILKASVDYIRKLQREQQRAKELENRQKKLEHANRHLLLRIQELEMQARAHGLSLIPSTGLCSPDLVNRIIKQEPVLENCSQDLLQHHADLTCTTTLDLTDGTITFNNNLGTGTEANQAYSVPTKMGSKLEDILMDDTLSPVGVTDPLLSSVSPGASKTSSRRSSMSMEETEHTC
Large screens that a line does not name were inactive; ! = repeats disagree.

OCCNc1c2c(nc3ccccc13)CCCC2	none
Cc1cccc(N2CCN(C(=O)CCc3nc(C4=CCN(C)CC4)no3)CC2C)c1 (configuration not stated)	FBW7 activator 4.1
CCOc1ccc(CN2CCNCC2CCO)cc1 (configuration not stated)	none
O=C(Cc1ccccc1)N1CCN(Cc2cccc(Oc3ccccc3)c2)CC1	none
COc1cc(OC)c(OC)cc1CNCCc1ccc(Cl)cc1	none
CCOC(=O)C1C2NC(=S)N(c3ccc(C)cc3)C1(C)Oc1c(Cl)cc(Cl)cc12 (configuration not stated)	TEAD-YAP inh 63
Cc1ccc(N2C(=O)/C(=C\C=C\c3ccco3)C(=O)NC2=S)cc1	MITF primary 59
C=CCOC(=O)C1C2NC(=S)NC1(C)Oc1ccccc12 (configuration not stated)	TEAD-YAP inh 36
CC(=O)O[C@H]1C[C@H](O[C@H]2[C@@H](O)C[C@H](O[C@H]3[C@@H](O)C[C@H](O[C@H]4CC[C@@]5(C)C(CCC6C5C[C@@H](O)[C@]5(C)[C@@H](C7=CC(=O)OC7)CC[C@]65O)C4)O[C@@H]3C)O[C@@H]2C)O[C@H](C)[C@H]1O[C@@H]1O[C@H](CO)[C@@H](O)[C@H](O)[C@H]1O (some centres not stated)	TEAD-YAP inh 100
COc1ccc(O)c(CN2CCN(C)CC2)c1	none
CC(Cc1ccccc1)[n+]1c/c(=N\C(=NCc2ccccc2)N(C)C)o[n-]1 (configuration not stated)	none
CCOC(=O)C1C2NC(=S)N(c3ccc(Cl)cc3)C1(C)Oc1ccc(Br)cc12 (configuration not stated)	TEAD-YAP inh 54
CCOC(=O)C1C2NC(=S)N(c3ccc(C)cc3)C1(C)Oc1ccc(OC)cc12 (configuration not stated)	none
C[n+]1c2ccccc2nc2ccc(NC3CCCCC3N)cc21 (configuration not stated)	TEAD-YAP inh 77
CCN(CC)C(=O)c1ccc(NC(=O)c2ccc(NC(=O)c3cccc(C)c3)cc2)cc1	none
CO[C@@H]1C(O)[C@H](O[C@H]2CC[C@@]3(C=O)[C@H](CC[C@@H]4[C@@H]3CC[C@]3(C)[C@@H](C5=CC(=O)OC5)CC[C@]43O)C2)OC(C)[C@@H]1O (some centres not stated)	TEAD-YAP inh 101
CCOC(=O)C1C2NC(=S)N(c3ccc(Br)cc3)C1(C)Oc1ccc(OC)cc12 (configuration not stated)	TEAD-YAP inh 63
CCOC(=O)C1(c2ccccc2)CCN(Cc2ccc(O)c(C(=O)OC)c2)CC1	TEAD-YAP inh 35
CSc1ccc(/C=C/c2nc3ccccc3c(=O)n2-c2ccc(C)cc2)cc1	none
COc1ccccc1-n1c(/C=C/c2ccc([N+](=O)[O-])cc2)nc2ccccc2c1=O	none
CCOC(=O)c1c(CN2CCCC2)n(Cc2ccccc2)c2cc(Br)c(O)cc12	none
CCCN1CCC(N(C(=O)Nc2ccccc2)c2ccc3c(c2)CCN3C(C)=O)CC1	none
CC(=O)O[C@H]1CC[C@]2(C=O)C3CC[C@]4(C)[C@@H](C5=CC(=O)OC5)CC[C@]4(O)[C@@H]3CC[C@]2(O)C1 (some centres not stated)	TEAD-YAP inh 102
CCC1/C=C/C=C/C[C@H](C)[C@@H](O)[C@](C)(O)C(=O)[C@@H](C)[C@H](O)[C@@H](C)C(=O)[C@H](C)[C@@H](O)[C@H](C)/C=C/C(=O)OC2[C@@H](C)C(CC1)OC1(CC[C@@H](C)C(C[C@H](C)O)O1)[C@@H]2C (some centres not stated)	TEAD-YAP inh 94
COc1ccc(O)c(CN2CCN(Cc3cccc(C)c3)CC2)c1	MITF primary 72
COc1ccc2[nH]cc(CN(C)C)c2c1	none
COc1ccc(N2CCN(Cc3ccc(F)cc3F)CC2)cc1	MITF primary 56
COc1cc(NC(=O)CN2C(=O)C(C)N=C(c3ccccc3)c3ccccc32)cc(OC)c1 (configuration not stated)	TEAD-YAP inh 37
O=C1NC(=S)N(c2ccccc2)C(=O)/C1=C/c1ccco1	MITF primary 66
O=[N+]([O-])/C=C/c1ccc(OCc2ccccc2F)cc1	none
COc1cc2c(cc1OC)[C@@H]1C(=O)c3ccc4c(c3O[C@@H]1CO2)C[C@H](C(C)C)O4	TEAD-YAP inh 68
CCC(C)N1CCN(Cc2ccc([N+](=O)[O-])cc2)CC1 (configuration not stated)	none
C#CCOc1ccccc1/C=C/[N+](=O)[O-]	TEAD-YAP inh 46
COc1ccc(-c2nn(CCC#N)cc2C=O)cc1	none
COc1ccc(/C=C/c2nc3ccccc3c(=O)n2-c2ccc(C)cc2Br)cc1	none
COc1cccc(CN2CCN(C)C(CCO)C2)c1OC (configuration not stated)	none
COc1ccccc1/C=C1\CCCc2c(-c3ccccc3)cc(-c3ccccc3)[n+](C)c21	TEAD-YAP inh 95
CC1=C(O)C(=O)C=C2C1=CC=C1[C@@]2(C)CC[C@@]2(C)[C@@H]3C[C@](C)(C(=O)O)CC[C@]3(C)CC[C@]12C	TEAD-YAP inh 43
CC(=O)c1ccc(N2CCN(Cc3ccc(F)c(F)c3)CC2)cc1	none
COc1ccccc1-n1c(/C=C/c2ccc(N(C)C)cc2)nc2ccccc2c1=O	FBW7 activator 2.3
COc1ccc(/C=C2\CCCc3c(-c4ccccc4)cc(-c4ccccc4)[n+](C)c32)cc1	TEAD-YAP inh 92
CCOC(=O)C1C2NC(=S)N(c3cccc(Cl)c3)C1(C)Oc1c(Cl)cc(Cl)cc12 (configuration not stated)	TEAD-YAP inh 55
CN1CCN(Cc2ccc(F)cc2F)CC1	none
O=[N+]([O-])c1cccc(CN2CCN(c3ccc(F)cc3)CC2)c1	none
C[N+]1(C)CCC(OC(=O)C(c2ccccc2)c2ccccc2)CC1	none
COc1ccc(CCNCc2ccccc2Cl)cc1OC	none
CC(=O)Nc1ccc([N+](=O)[O-])cc1C(=O)c1ccccc1	none
O=C1NC(=S)N(c2ccccc2F)C(=O)/C1=C\c1ccco1	MITF primary 72
C[C@H]1OC(O[C@H]2[C@@H](O)CC(O[C@H]3[C@@H](O)C[C@H](O[C@H]4CC[C@]5(C)C6CC[C@]7(C)[C@@H](C8=CC(=O)OC8)[C@@H](O)C[C@]7(O)[C@@H]6CC[C@@H]5C4)O[C@@H]3C)O[C@@H]2C)C[C@H](O)C1O (some centres not stated)	TEAD-YAP inh 78
Cc1ccc(-n2c(/C=C/c3ccccc3Br)nc3ccccc3c2=O)cc1	TEAD-YAP inh 51
O=[N+]([O-])c1ccc(N2CCc3ccccc3C2)c2nonc12	none
Cc1ccc2oc(C(=O)OC(C)C(C)CN(C)C)cc2c1 (configuration not stated)	FBW7 activator 2.5
COc1ccccc1CN1CCN(C(=O)COc2ccccc2)CC1	none
Cc1cc(C)[n+]2c(C)c(C(C)(C)C)sc2n1	none
C[C@@H]1C[C@@H]([C@H](O)CC2CC(=O)NC(=O)C2)C(=O)[C@@H](C)C1	TEAD-YAP inh 98
COc1cccc(CN2CCN(c3ccc(Cl)cc3)CC2)c1O	none
CCOC(=O)C1C2NC(=S)N(c3c(C)cccc3C)C1(C)Oc1c(Cl)cc(Cl)cc12 (configuration not stated)	none
O=c1[nH]c(=O)n(Cc2ccccc2Cl)c(O)c1/C=C1\C=CC=N1	TEAD-YAP inh 52

Source: PubChem BioAssay (The Scripps Research Institute Molecular Screening Center)
